The nature of assay [1]: optical density shifts of acrAB sulA E. coli – strain DRC41, OD650, 48 h, E. coli filamentation inducer project, primary screen (AID 1152).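 Further: E. coli MC1000 strain DRC41 lacking acrAB efflux pump and sulA.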 The note with it: higher = more signal, called active from +8 up or from −8 down.
Assay [2] can be described thus: probe aLefty1 binding on compound microarray – biochemical, small-molecule microarray, 635/667 nm fluorescence, primary screen (AID 1153).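 Further: score merges spot fluorescence with signal-to-noise ratio from the scanned slide images.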 The note with it: higher = more signal.
Assay [3] is described as follows: plasmodial surface anion channel blockers, osmotic lysis – cell-based, P. falciparum Indochina, OD700, 1 h, primary screen (AID 1154). The note with it: P. falciparum Indochina infected RBC osmotic lysis, higher = more signal, called active from +8 up or from −8 down.
Assay [4] is described as follows: plasmodial surface anion channel blockers, osmotic lysis – cell-based, P. falciparum Indochina, OD700, 2 h, primary screen (AID 1155).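 Further: lysis reports solute entry through the parasite surface anion channel PSAC.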 The note with it: P. falciparum Indochina infected erythrocytes, higher = more signal, called active from +8 up or from −8 down.
Assay [5] can be described thus: changes in parasitized red cell lysis, either direction – P. falciparum Indochina, OD700, 3 h, PSAC antagonist project, primary screen (AID 1156). To be noted: P. falciparum-infected erythrocytes, osmotic lysis, higher = more signal, called active from +8 up or from −8 down.
A short description of assay [6]: plasmodial surface anion channel blockers, osmotic lysis – cell-based, P. falciparum Indochina, OD700, 18 h, primary screen (AID 1157). The note with it: P. falciparum Indochina infected erythrocytes, osmotic lysis OD700, 18 h; higher = more signal, called active from +8 up or from −8 down.
A short description of assay [7]: S6 kinase pathway phospho-S6 level changes – cell-based, A549, cytoblot, luminescence, serum-stimulated, primary screen (AID 1158).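 Further: serum-stimulated A549 lung adenocarcinoma cells; signal is phosphorylated S6 detected by cytoblot immunostaining with HRP secondary.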 To be noted: 5 h, higher = more signal.
For assay [8], the target named is NADPH oxidase 2 (Homo sapiens) (UniProt P04839). Put plainly: compounds shifting NOX2 Amplex Red fluorescence – cell-based, HEK293-NOX2, PMA-stimulated, NOX inhibitor project, primary screen (AID 1159). Further: test concentration not given here. The note with it: 45 min, higher = more signal, called active from +8 up or from −8 down.
Assay [9] addresses NADPH oxidase 4 (Homo sapiens) (UniProt Q9NPH5). Put plainly: compounds shifting NOX4 Amplex Red fluorescence – cell-based, HEK293-NOX4, tetracycline-induced, NOX inhibitor project, primary screen (AID 1160). To be noted: HEK293-NOX4, Amplex Red H2O2 fluorescence, 45 min; higher = more signal, called active from +8 up or from −8 down.
In assay [10] the target is NADPH oxidase 5 (Homo sapiens) (UniProt Q96PH1). The assay is described as follows: compounds shifting NOX5 Amplex Red fluorescence – cell-based, HEK293-NOX5, NOX inhibitor project, primary screen (AID 1161). The note with it: HEK293-NOX5, ionomycin, 45 min, higher = more signal.
A short description of assay [11]: compound effects on lung adenocarcinoma cell viability – A549, calcein-AM fluorescence, 48 h, basal, profiling panel (AID 1162). Further: test concentration not given here. The note with it: higher = more signal.
Assay [12] in a line: compound effects on differentiated 3T3-L1 adipocyte viability – cell-based, 3T3-L1 adipocytes, calcein-AM fluorescence, 48 h, basal, profiling panel (AID 1163). Further: test concentration not given here. To be noted: 3T3-L1 adipocytes viability, higher = more signal.
Assay [13] can be described thus: compound effects on hepatocellular carcinoma cell viability – HepG2, calcein-AM fluorescence, 48 h, basal, profiling panel (AID 1164). Further: test concentration not given here. To be noted: higher = more signal.
Assay [14] in a line: compound effects on multiple myeloma cell viability – MM1S, calcein-AM fluorescence, 48 h, basal, profiling panel (AID 1165).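 Further: viability of MM1S multiple myeloma cells under basal unstimulated conditions; test concentration not given here.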 The note with it: higher = more signal.
A short description of assay [15]: calcein-AM signal in unstimulated myeloma cells – cell-based, calcein-AM fluorescence, 48 h, PK04 Diversity Set, profiling panel (AID 1166).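 Further: cells grown under basal conditions without added stimulus; test concentration not given here.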 The note with it: RPMI8226 myeloma viability, higher = more signal.
The nature of assay [16]: JC-1 mitochondrial signal, unstimulated HepG2 cells – cell-based, JC-1 fluorescence, 24 h, 100 nL compound, profiling panel (AID 1167). Further: test concentration not given here. To be noted: HepG2 mitochondrial potential, higher = more signal.
Assay [17] in a line: JC-1 mitochondrial signal, unstimulated adipocytes – cell-based, JC-1 fluorescence, 3T3-L1 adipocytes, 24 h, 100 nL compound, profiling panel (AID 1168). Further: test concentration not given here. To be noted: JC-1 mitochondrial fluorescence, higher = more signal, called active from +8 up or from −8 down.
A short description of assay [18]: JC-1 mitochondrial signal, unstimulated myeloma cells – cell-based, JC-1 fluorescence, RPMI8226, 24 h, 100 nL compound, profiling panel (AID 1169). Further: test concentration not given here. The note with it: JC-1 mitochondrial potential fluorescence, higher = more signal.
Assay [19] is described as follows: JC-1 mitochondrial signal, unstimulated MM1S myeloma – cell-based, JC-1 fluorescence, 24 h, 100 nL compound, profiling panel (AID 1170). Further: test concentration not given here. The note with it: MM1S mitochondrial potential, higher = more signal.
Assay [20] is described as follows: resazurin metabolic signal in A549 cells – cell-based, resazurin fluorescence, 24 h, PK04 Diversity Set, profiling panel (AID 1171). Further: test concentration not given here. To be noted: A549 viability, higher = more signal, called active from +8 up or from −8 down.

Molecules are shown by their SMILES. Calls of active or inactive are those of the source.

Chain of NADPH oxidase 4 (Homo sapiens) (Q9NPH5 whole entry, looked up): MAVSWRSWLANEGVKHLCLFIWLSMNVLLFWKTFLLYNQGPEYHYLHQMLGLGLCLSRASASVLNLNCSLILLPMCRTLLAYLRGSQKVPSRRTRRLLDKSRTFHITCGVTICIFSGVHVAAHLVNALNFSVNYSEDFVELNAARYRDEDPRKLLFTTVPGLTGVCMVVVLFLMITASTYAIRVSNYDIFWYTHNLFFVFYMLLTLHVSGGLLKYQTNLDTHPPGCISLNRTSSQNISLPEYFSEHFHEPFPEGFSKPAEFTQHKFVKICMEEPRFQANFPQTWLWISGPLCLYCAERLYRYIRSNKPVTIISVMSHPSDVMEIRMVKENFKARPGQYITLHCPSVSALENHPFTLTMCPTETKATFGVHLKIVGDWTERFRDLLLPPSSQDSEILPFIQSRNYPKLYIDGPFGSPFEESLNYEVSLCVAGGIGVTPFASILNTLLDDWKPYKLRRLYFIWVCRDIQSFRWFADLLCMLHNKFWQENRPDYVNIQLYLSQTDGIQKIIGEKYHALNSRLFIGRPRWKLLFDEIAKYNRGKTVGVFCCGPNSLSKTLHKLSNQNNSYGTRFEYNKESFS
Chain of NADPH oxidase 5 (Homo sapiens) (Q96PH1 whole entry, looked up): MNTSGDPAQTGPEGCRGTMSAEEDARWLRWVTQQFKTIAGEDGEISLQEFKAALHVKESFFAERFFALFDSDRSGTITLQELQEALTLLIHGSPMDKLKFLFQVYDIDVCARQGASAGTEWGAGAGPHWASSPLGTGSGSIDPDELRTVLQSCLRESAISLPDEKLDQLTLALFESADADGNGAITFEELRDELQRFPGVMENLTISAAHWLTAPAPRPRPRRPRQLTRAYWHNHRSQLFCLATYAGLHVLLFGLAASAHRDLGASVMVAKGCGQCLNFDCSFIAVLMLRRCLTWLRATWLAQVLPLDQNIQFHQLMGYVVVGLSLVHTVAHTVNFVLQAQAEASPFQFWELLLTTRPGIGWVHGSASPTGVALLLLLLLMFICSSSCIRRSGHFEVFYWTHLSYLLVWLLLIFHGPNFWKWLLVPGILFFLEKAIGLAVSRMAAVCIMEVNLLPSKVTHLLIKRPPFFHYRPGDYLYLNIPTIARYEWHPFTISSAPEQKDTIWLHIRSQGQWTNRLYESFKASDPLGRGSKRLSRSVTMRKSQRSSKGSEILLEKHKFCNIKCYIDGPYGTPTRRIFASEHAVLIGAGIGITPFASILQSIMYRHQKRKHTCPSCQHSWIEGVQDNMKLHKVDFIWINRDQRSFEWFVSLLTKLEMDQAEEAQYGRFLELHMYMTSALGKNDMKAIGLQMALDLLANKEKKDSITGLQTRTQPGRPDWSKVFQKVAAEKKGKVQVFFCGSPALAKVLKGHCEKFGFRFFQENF
Chain of NADPH oxidase 2 (Homo sapiens) (P04839 whole entry, looked up): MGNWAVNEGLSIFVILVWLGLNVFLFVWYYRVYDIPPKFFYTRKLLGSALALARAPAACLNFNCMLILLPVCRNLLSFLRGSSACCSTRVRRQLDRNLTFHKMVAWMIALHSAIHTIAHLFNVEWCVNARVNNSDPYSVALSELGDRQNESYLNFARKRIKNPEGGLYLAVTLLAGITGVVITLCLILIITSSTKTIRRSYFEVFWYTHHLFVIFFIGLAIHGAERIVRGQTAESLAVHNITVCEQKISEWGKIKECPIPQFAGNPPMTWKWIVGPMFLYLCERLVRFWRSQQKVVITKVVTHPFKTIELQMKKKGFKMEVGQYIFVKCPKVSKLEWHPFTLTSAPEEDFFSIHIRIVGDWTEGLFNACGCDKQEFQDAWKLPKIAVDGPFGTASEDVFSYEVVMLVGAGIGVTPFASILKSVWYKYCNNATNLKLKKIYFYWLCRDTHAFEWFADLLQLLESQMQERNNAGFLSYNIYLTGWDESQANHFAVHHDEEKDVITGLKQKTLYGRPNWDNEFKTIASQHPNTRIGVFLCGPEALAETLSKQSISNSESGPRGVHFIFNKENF

In the case of `O=C1O[C@@H](c2ccccc2)[C@@H](c2ccccc2)N2[C@@H](c3ccccc3OCCO)[C@]3(C(=O)Nc4ccccc43)[C@@H](C(=O)O)[C@H]12`, the z-score is -0.749 (inactive) in assay [1]; 0.749 (inactive) in assay [3]; 0.745 (inactive) in assay [4]; -1.6 (inactive) in [5]; 0.761 (inactive) in [6]; 0.128 in [7]. Moreover, the z-score in [8] was 2.66 (inactive); in [9] it was 0.516 (inactive); in [10] it was 1.24; in assay [11], -0.796; in assay [12], 0.266; in assay [13] it was 0.045. Moreover, the z-score is -2.64 in assay [14]; 0.0803 in [15]; 0.249 in assay [16]; -0.742 (inactive) in assay [17]; 0.649 in assay [18]; 0.554 in [19]. For the same compound, in [20], the z-score is 0.362 (inactive). This compound also registered a composite z-score in assay [2] of -0.518.

For the compound `[N-]=[N+]=Nc1ccccc1C[C@@]1(C(=O)N2CCCCC2)N=C(c2ccc(OCCCO)cc2)O[C@@H]1c1ccccc1N=[N+]=[N-]`, the z-score is 0.0693 (inactive) in [1]; 31.8 (active) in [3]; 29.5 (active) in assay [4]; 2.52 (inactive) in assay [5]; 3.95 (inactive) in [6]; 0.0562 in [7]. For the same compound, the z-score in assay [8] was 0.0863 (inactive); in assay [9] it was -0.141 (inactive); in assay [10], -0.801; in [11], -0.911; in assay [12], 0.0245; in assay [13] it was -1.7. The z-score in assay [14] is -3.47; in [15] it was -4.35; in assay [16], -1.21; in assay [17], -0.923 (inactive); in assay [18] it was -1.3; in assay [19], -2.21. Moreover, in assay [20], the z-score is -0.797 (inactive). The composite z-score in [2] was determined as 0.926.

Regarding `O=C1C[C@@](C(=O)NCc2ccccc2)(c2ccc([N+](=O)[O-])cc2)[C@@H](c2ccc(CO)cc2)N1CC12CC3CC(CC(C3)C1)C2`, the z-score in assay [1] was 0.874 (inactive); in assay [3] it was 5.33 (inactive); in assay [4] it was 0.786 (inactive); in assay [5], 3.76 (inactive); in [6] it was 0.674 (inactive); in assay [7] it was -0.0355. Moreover, the z-score was 0.208 (inactive) in [8]; -0.821 (inactive) in [9]; 1.1 in assay [10]; -0.702 in assay [11]; 0.0687 in [12]; -0.487 in assay [13]. For the same compound, the z-score was -2.81 in assay [14]; -4.32 in assay [15]; 2.17 in assay [16]; 0.112 (inactive) in assay [17]; -0.552 in assay [18]; -1.2 in assay [19]. In assay [20], the z-score is -3.09 (inactive). Moreover, the composite z-score in assay [2] is -0.287.

For `C=CCOC(=O)[C@H]1[C@@H]2C(=O)O[C@@H](c3ccccc3)[C@@H](c3ccccc3)N2[C@@H](c2ccc(OCCOC(=O)[C@@H]3C[C@@H]4C(=O)N5CCC[C@H]5C(=O)N4[C@@H]3c3cccc(OCCO)c3)cc2)[C@]12C(=O)Nc1ccc(I)cc12`, the z-score in [1] was -0.811 (inactive); in assay [3], 4.52 (inactive); in assay [4] it was 2.5 (inactive); in assay [5] it was 1.25 (inactive); in assay [6], 1.5 (inactive); in assay [7], -0.679. Further, the z-score is 1.86 (inactive) in assay [8]; 0.833 (inactive) in [9]; 1.49 in assay [10]; -1.06 in [11]; 0.997 in assay [12]; -0.649 in assay [13]. For the same compound, the z-score in [14] is -0.349; in assay [15], 0.206; in [16] it was -0.689; in [17], 1.19 (inactive); in assay [18], -0.643; in [19] it was -0.959. For the same compound, the z-score in assay [20] is -0.476 (inactive). Further, the composite z-score in assay [2] came out at 1.53.

For the compound `C=C(CCCC)/C(=C/C[C@H](OC(C)=O)c1ccc(OCCO)cc1)c1cnc2ccccc2c1`, the z-score in assay [1] is 0.621 (inactive); in assay [3], 22 (active); in [4], 6 (inactive); in assay [5], 1.23 (inactive); in [6], 1.04 (inactive); in assay [7], -0.1. Further, the z-score in assay [8] was -2.53 (inactive); in assay [9] it was -0.429 (inactive); in assay [10], -2.06; in [11] it was -0.138; in assay [12], 0.0248; in assay [13] it was -0.257. Also, the z-score in [14] is -2.17; in assay [15] it was -0.861; in assay [16], 1.91; in assay [17], -1.26 (inactive); in assay [18], -0.108; in assay [19] it was -0.552. Moreover, the z-score in assay [20] was 1.24 (inactive). Further, in assay [2], the composite z-score is 0.0999.

The record behind these values is PubChem BioAssay.
